Measurements as given in PubChem BioAssay (EPA / NIEHS).
Active and inactive are the calls of the source. Rule for the calls: active = hit-call score of the fitted dose curve at least 0.9, where 1 is the maximum; inactive = score below 0.9.

Columns and labels:
[1] = read-out: TIMP metallopeptidase inhibitor 2 (TIMP2), TIMP2 (gene 7077); test: BSK_KF3CT_TIMP2: BioMAP Diversity Plus: KF3CT Assay for TIMP metallopeptidase inhibitor 2 (TIMP2) Biomarker Activity (AID 2283071); conditions: primary human keratinocytes with fibroblasts; actives raise or lower the signal
Procedure, shortened: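 Co-culture of human primary keratinocytes and foreskin fibroblasts, measured 24 h after chemical dosing. TIMP-2 quantified by ELISA and fitted in both directions relative to DMSO. Cytotoxicity checked in parallel cultures by SRB total-protein staining.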

[2] = read-out: Transforming growth factor beta 1 (TGFb1), TGFB1 (gene 7040); test: BSK_KF3CT_TGFb1: BioMAP Diversity Plus: KF3CT Assay for Transforming growth factor beta 1 (TGFb1) Biomarker Activity (AID 2283072); conditions: primary human keratinocytes with fibroblasts; actives raise or lower the signal
Procedure, shortened: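 Human keratinocyte/foreskin fibroblast co-culture; TGF-b1 measured by ELISA 24 h after dosing, fitted bidirectionally versus DMSO. Cytotoxicity checked in parallel cultures by total protein (SRB staining, 560 nm).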

[3] = read-out: C-C motif chemokine 2 (Homo sapiens) (UniProt P13500); test: BSK_KF3CT_MCP1: BioMAP Diversity Plus: KF3CT Assay for Monocyte Chemoattractant Protein 1 (MCP1/CCL2) Biomarker Activity (AID 2283073); conditions: primary human keratinocytes with fibroblasts; actives raise or lower the signal
Procedure, shortened: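 Human keratinocyte–foreskin fibroblast co-culture; MCP-1 measured by ELISA 24 h after dosing. Bidirectional fit vs DMSO; cytotoxicity tracked by SRB total protein in parallel cultures.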

[4] = read-out: Matrix Metallopeptidase 9 (MMP9), MMP9 (gene 4318); test: BSK_KF3CT_MMP9: BioMAP Diversity Plus: KF3CT Assay for Matrix Metallopeptidase 9 (MMP9) Biomarker Activity (AID 2283074); conditions: primary human keratinocytes with fibroblasts; actives raise or lower the signal;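 for AC50: MMP9 protein level quantified by ELISA in the co-culture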
Procedure, shortened: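 Human keratinocyte and foreskin fibroblast co-culture exposed to chemicals for 24 h; MMP9 biomarker measured by ELISA, bidirectional fitting relative to DMSO; cytotoxicity tracked by SRB total protein staining in parallel cultures.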

CD40, CD40 (gene 958) [5] = test: BSK_LPS_CD40: BioMAP Diversity Plus: LPS Assay for CD40 Biomarker Activity (AID 2283076); conditions: primary human HUVEC with PBMC; actives raise or lower the signal
Procedure, shortened: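 HUVEC plus PBMC co-culture stimulated with LPS; CD40 quantified by ELISA 24 h after compound dosing. Fitting was bidirectional relative to DMSO. SRB staining of parallel cultures flagged overt cytotoxicity.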

[6] = read-out: E-selectin (Homo sapiens) (UniProt P16581); test: BSK_LPS_Eselectin: BioMAP Diversity Plus: LPS Assay for Eselectin Biomarker Activity (AID 2283077); conditions: primary human HUVEC with PBMC; actives raise or lower the signal
Procedure, shortened: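 Human umbilical vein endothelial cells co-cultured with PBMC under LPS stimulation; cell-surface E-selectin measured by ELISA 24 h after dosing. Change in either direction versus DMSO, with SRB total-protein staining in parallel cultures for cytotoxicity.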

[7] = read-out: Interleukin-8 (IL8), CXCL8 (gene 3576); test: BSK_LPS_IL8: BioMAP Diversity Plus: LPS Assay for Interleukin-8 (IL8) Biomarker Activity (AID 2283078); conditions: primary human HUVEC with PBMC; actives raise or lower the signal
Procedure, shortened: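 Human umbilical vein endothelial cells co-cultured with PBMC, LPS-stimulated, exposed to compound for 24 h. IL-8 quantified by ELISA; fitted in both directions against DMSO, with SRB total-protein staining of parallel cultures for cytotoxicity.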

[8] = BSK_LPS_SRB: Viability Assessment in the BioMAP Diversity Plus: LPS Assay (AID 2283079); conditions: primary human HUVEC with PBMC;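 note: total protein by sulforhodamine B absorbance as a cytotoxicity measure; measured one day after compound addition; fitted in both directions against DMSO so loss or gain of signal counts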
Procedure, shortened: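 Co-culture of human umbilical vein endothelial cells and PBMC, read 24 h after dosing. Total protein by 0.1% SRB staining after 10% TCA fixation, absorbance at 560 nm; bidirectional fit against DMSO.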

[9] = read-out: Interleukin-1 alpha (IL1a), IL1A (gene 3552); test: BSK_LPS_IL1a: BioMAP Diversity Plus: LPS Assay for Interleukin-1 alpha (IL1a) Biomarker Activity (AID 2283080); conditions: primary human HUVEC with PBMC; actives raise or lower the signal
Procedure, shortened: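 Human umbilical vein endothelial cells co-cultured with PBMC and stimulated with LPS; IL-1a measured by ELISA 24 h after dosing. Bidirectional fitting against DMSO; cytotoxicity checked by SRB staining in parallel cultures.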

[10] = read-out: Monocyte Chemoattractant Protein-1 (MCP1), CCL2 (gene 6347); test: BSK_LPS_MCP1: BioMAP Diversity Plus: LPS Assay for Monocyte Chemoattractant Protein-1 (MCP1) Biomarker Activity (AID 2283081); conditions: primary human HUVEC with PBMC; actives raise or lower the signal;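 for AC50: secreted MCP-1 protein quantified by ELISA in culture supernatant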
Procedure, shortened: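 Human umbilical vein endothelial cells co-cultured with PBMC, LPS-stimulated; secreted MCP-1 measured by ELISA 24 h after compound addition. Bidirectional curve fitting against DMSO baseline; SRB total-protein staining in parallel cultures for cytotoxicity.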

[11] = BSK_LPS_PGE2: BioMAP Diversity Plus: LPS Assay for Prostaglandin E2 (PGE2) Biomarker Activity (AID 2283082); conditions: primary human HUVEC with PBMC; actives raise or lower the signal;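 for AC50: secreted prostaglandin E2 measured by ELISA in LPS-stimulated co-culture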
Procedure, shortened: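 HUVEC plus human PBMC co-culture stimulated with LPS; secreted PGE2 quantified by ELISA 24 h after chemical dosing. Activity fitted bidirectionally against DMSO baseline; parallel SRB staining (0.1% SRB after 10% TCA fixation, 560 nm) flags overt cytotoxicity.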

[12] = read-out: Tumor necrosis factor (Homo sapiens) (UniProt P01375); test: BSK_LPS_TNFa: BioMAP Diversity Plus: LPS Assay for Tumour Necrosis Factor alpha (TNFa) Biomarker Activity (AID 2283085); conditions: primary human HUVEC with PBMC; actives raise or lower the signal
Procedure, shortened: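 Human umbilical vein endothelial cells co-cultured with PBMC and stimulated with LPS. TNFa was measured by ELISA 24 h after chemical dosing, fitted bidirectionally relative to DMSO.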

[13] = read-out: Vascular cell adhesion molecule 1 (VCAM1), VCAM1 (gene 7412); test: BSK_LPS_VCAM1: BioMAP Diversity Plus: LPS Assay for Vascular cell adhesion molecule 1 (VCAM1) Biomarker Activity (AID 2283086); conditions: primary human HUVEC with PBMC; actives raise or lower the signal
Procedure, shortened: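 Human umbilical vein endothelial cells co-cultured with PBMC and stimulated with LPS; VCAM-1 measured by ELISA 24 h after dosing. Bidirectional curve fitting against DMSO baseline; cytotoxicity tracked in parallel by SRB total-protein staining.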

CD40, CD40 (gene 958) [14] = test: BSK_SAg_CD40: BioMAP Diversity Plus: SAg Assay for CD40 Biomarker Activity (AID 2283088); conditions: primary human HUVEC with PBMC; actives raise or lower the signal
Procedure, shortened: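 HUVEC plus PBMC co-culture, superantigen-activated, with CD40 read by ELISA 24 h after dosing. Curves fitted in both directions against DMSO. Overt cytotoxicity checked by parallel SRB total-protein staining.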

CD69, CD69 (gene 969) = test: BSK_SAg_CD69: BioMAP Diversity Plus: SAg Assay for CD69 Biomarker Activity (AID 2283089); conditions: primary human HUVEC with PBMC; actives raise or lower the signal;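 for AC50: cell surface CD69 protein quantified by ELISA with fluorescence detection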
Procedure, shortened: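 HUVEC co-cultured with PBMC were dosed with chemical, and CD69 was measured by ELISA with fluorescence read-out 24 h later. Bidirectional curve fitting used DMSO as negative control and activity baseline.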

[15] = read-out: Monocyte Chemoattractant Protein-1 (MCP1), CCL2 (gene 6347); test: BSK_SAg_MCP1: BioMAP Diversity Plus: SAg Assay for Monocyte Chemoattractant Protein-1 (MCP1) Biomarker Activity (AID 2283090); conditions: primary human HUVEC with PBMC; actives raise or lower the signal
Procedure, shortened: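 MCP-1 levels in the endothelial–PBMC SAg co-culture were quantified by ELISA at 24 h post-dosing; both increases and decreases versus DMSO scored. Cytotoxicity monitored by SRB total protein in parallel cultures.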

[16] = read-out: urokinase plasminogen activator (uPA), PLAU (gene 5328); test: BSK_KF3CT_uPA: BioMAP Diversity Plus: KF3CT Assay for urokinase plasminogen activator (uPA) Biomarker Activity (AID 2283075); conditions: primary human keratinocytes with fibroblasts; actives raise or lower the signal
Procedure, shortened: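 Primary human keratinocyte/foreskin fibroblast co-culture exposed to chemical; uPA measured by ELISA at 24 h. Bidirectional fit versus DMSO, with parallel SRB total-protein staining for cytotoxicity.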

[17] = read-out: Macrophage colony-stimulating factor (MCSF), CSF1 (gene 1435); test: BSK_LPS_MCSF: BioMAP Diversity Plus: LPS Assay for Macrophage colony-stimulating factor (MCSF) Biomarker Activity (AID 2283083); conditions: primary human HUVEC with PBMC; actives raise or lower the signal
Procedure, shortened: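 HUVEC–PBMC co-culture, M-CSF measured by ELISA 24 h after chemical dosing. Fitted in both directions relative to DMSO as negative control; overt cytotoxicity assessed by SRB total-protein staining in parallel cultures.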

[18] = read-out: Tissue Factor, F3 (gene 2152); test: BSK_LPS_TissueFactor: BioMAP Diversity Plus: LPS Assay for Tissue Factor Biomarker Activity (AID 2283084); conditions: primary human HUVEC with PBMC; actives raise or lower the signal
Procedure, shortened: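 Human umbilical vein endothelial cells co-cultured with PBMC were dosed with compound. Cell-surface CD142 was measured by ELISA 24 h later. Activity was fitted bidirectionally against DMSO, with SRB total-protein staining in parallel cultures for cytotoxicity.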

CD38, CD38 (gene 952) = test: BSK_SAg_CD38: BioMAP Diversity Plus: SAg Assay for CD38 Biomarker Activity (AID 2283087); conditions: primary human HUVEC with PBMC; actives raise or lower the signal
Procedure, shortened: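 Human HUVEC plus PBMC co-culture stimulated with superantigen; CD38 measured by ELISA 24 h after chemical dosing. Fluorescence read-out, bidirectional fit against DMSO; cytotoxicity tracked in parallel by SRB and Alamar Blue.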

Measured: AC50

Sequence of E-selectin (Homo sapiens) (P16581 whole entry, looked up): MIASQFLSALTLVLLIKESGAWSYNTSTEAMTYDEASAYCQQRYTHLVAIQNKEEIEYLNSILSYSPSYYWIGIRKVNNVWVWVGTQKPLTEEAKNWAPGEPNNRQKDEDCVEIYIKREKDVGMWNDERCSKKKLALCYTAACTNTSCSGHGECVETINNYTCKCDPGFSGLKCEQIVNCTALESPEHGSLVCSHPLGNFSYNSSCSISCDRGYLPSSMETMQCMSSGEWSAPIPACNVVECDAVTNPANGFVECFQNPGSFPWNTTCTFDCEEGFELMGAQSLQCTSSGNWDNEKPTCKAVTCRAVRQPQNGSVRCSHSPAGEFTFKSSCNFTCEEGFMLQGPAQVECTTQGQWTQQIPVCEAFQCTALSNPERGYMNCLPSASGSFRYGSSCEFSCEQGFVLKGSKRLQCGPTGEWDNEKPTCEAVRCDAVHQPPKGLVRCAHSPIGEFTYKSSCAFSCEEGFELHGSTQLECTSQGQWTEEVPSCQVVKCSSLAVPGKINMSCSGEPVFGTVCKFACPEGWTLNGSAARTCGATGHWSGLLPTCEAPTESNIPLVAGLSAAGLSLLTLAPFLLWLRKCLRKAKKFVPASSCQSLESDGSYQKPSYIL
Sequence of Tumor necrosis factor (Homo sapiens) (P01375 whole entry, looked up): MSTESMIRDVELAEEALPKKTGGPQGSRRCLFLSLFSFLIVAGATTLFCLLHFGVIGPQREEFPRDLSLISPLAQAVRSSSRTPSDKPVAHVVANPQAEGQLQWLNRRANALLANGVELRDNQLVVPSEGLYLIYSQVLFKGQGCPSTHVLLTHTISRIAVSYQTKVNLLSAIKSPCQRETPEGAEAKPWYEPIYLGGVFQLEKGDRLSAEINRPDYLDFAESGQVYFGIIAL

CC(C)(C)c1cc(/C=C2\SC(N)=NC2=O)cc(C(C)(C)C)c1O
active: [1] 11.5 µM | [2] 12.8 µM | [3] 6.59 µM | [4] 9.79 µM | CD40, CD40 (gene 958) [5] 13 µM | [6] 27.2 µM | [7] 20 µM | [8] 26.4 µM | [9] 11.5 µM | [10] 26.9 µM | [11] 0.186 µM | [12] 11.7 µM | [13] 15.6 µM | CD40, CD40 (gene 958) [14] 17.4 µM | CD69, CD69 (gene 969) 20 µM | [15] 12.7 µM

C[C@]12CC[C@@H]3c4ccc(O)cc4CC[C@H]3[C@@H]1CC[C@H]2O
active: [8] 9.95 µM | [17] 8.61 µM | [15] 15.4 µM
not listed: [10] | [13]
inactive: all other assays above

CC/C(=C(/CC)c1ccc(O)cc1)c1ccc(O)cc1
active: [1] 29.1 µM | [2] 5.87 µM | [3] 11.2 µM | [4] 12.3 µM | [16] 29.3 µM | CD40, CD40 (gene 958) [5] 20 µM | [6] 30.3 µM | [7] 37 µM | [8] 25.4 µM | [9] 29.7 µM | [10] 33.9 µM | [11] 20 µM | [17] 15.2 µM | [18] 29.9 µM | [12] 32.3 µM | [13] 26.8 µM | CD38, CD38 (gene 952) 19 µM | CD40, CD40 (gene 958) [14] 17.8 µM | CD69, CD69 (gene 969) 25.1 µM | [15] 21.6 µM

c1ccc(C[n+]2cccc3ccccc32)cc1
not listed: CD40, CD40 (gene 958) [5] | [16] | [17] | [18] | CD38, CD38 (gene 952)
inactive: all other assays above

O=C1O[C@H]([C@@H](O)CO)C(O)=C1O
not listed: [16] | [17] | [18] | CD38, CD38 (gene 952)
inactive: all other assays above

c1ccc2ccccc2c1
not listed: [18]
inactive: all other assays above
